Compound activity deposited in PubChem BioAssay by National Center for Advancing Translational Sciences (NCATS).
A selection: hits, their analogues and other compounds. The true share with any hit is near 4.6%.
Tau fibril FP: tau fibrillization inhibition (FP) | P10636 | K18 P301L tau heparin fibrillization, Alexa594 FP, 6 h | Potency, µM (titrated, usually from 57.7 µM), actives largely listed as inhibitors | 0.39% of 280,000 active | AID 1468; note: nearly all actives have a fitted effect of over 55% in size
Target sequence (P10636 561-689 P618L limits assumed): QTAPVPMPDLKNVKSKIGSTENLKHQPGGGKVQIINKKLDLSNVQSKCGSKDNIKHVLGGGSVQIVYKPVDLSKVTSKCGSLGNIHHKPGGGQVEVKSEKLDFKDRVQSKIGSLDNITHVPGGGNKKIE
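FP of Alexa 594-tau after heparin (20 uM) induction. Substrate: human K18 P301L, 15 uM unlabeled, 0.24 uM labeled. Buffer 100 mM sodium acetate pH 7. 6 hr, 37 C.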
Tau ThT inhib: tau fibrillization inhibition (ThT binding) | recombinant tau K18 P301L, heparin-induced fibrillization, ThT fluorescence | P10636 | Potency, µM (doses to about 57.4 µM), actives largely listed as inhibitors | 2.1% of 270,000 active; note: nearly all actives have a fitted effect of over 55% in size
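ThT emission at 510 nm, taken 1 hr after adding 30 uM dye, quantifies aggregates formed when 20 uM heparin acts on human tau K18 P301L for 6 hr at 37 C.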
TRb-SRC2 inh: inhibitors of human thyroid hormone receptor beta-SRC2 interaction | P10828 | TRbeta-SRC2 peptide binding, fluorescence polarization; receptor liganded with 1 µM T3 | Potency, µM (highest dose often 106 µM), usual class: inhibitors | 0.065% of 280,000 active; note: nearly all actives have a fitted effect of over 50% in size
Target sequence (P10828 whole entry, looked up): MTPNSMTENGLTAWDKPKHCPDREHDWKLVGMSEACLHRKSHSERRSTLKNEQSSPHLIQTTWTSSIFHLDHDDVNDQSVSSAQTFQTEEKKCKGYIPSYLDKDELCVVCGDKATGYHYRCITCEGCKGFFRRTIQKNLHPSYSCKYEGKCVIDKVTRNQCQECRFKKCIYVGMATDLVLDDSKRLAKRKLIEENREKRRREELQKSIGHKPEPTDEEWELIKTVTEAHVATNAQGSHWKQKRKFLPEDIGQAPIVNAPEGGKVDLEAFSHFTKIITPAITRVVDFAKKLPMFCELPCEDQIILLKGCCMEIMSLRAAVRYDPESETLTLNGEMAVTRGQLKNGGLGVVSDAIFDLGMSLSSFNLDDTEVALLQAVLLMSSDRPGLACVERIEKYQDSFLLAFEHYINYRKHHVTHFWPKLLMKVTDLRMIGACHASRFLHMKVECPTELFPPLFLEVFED
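Decrease in fluorescence polarization of 20 nM Texas Red SRC2 coactivator peptide flagged inhibition of its binding to 0.6 uM TRb LBD; 1 uM T3 included, incubation 5 hr, ex 555/em 632 nm.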
TR SRC2 fluor cs: counter-screen for TRb-SRC2 inhibitors: fluorescence interference; TRb/SRC2 Texas Red total fluorescence interference; Potency, µM (doses to about 106 µM); 0.29% of 280,000 active; active = well fitted curve in either direction with a large enough effect; inconclusive = small, poorly fitted or top-dose-only effect
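Human TRβ ligand-binding domain (0.6 uM) and Texas Red SRC2 peptide (20 nM) in Tris buffer with 1 uM T3 and 5% DMSO were incubated with pinned compound for 5 hr at ambient temperature. Total fluorescence was computed as S + 2P (555/632 nm).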
PNC inhibitor: inhibitors of perinucleolar compartment assembly; PC3M PTB-GFP, PNC prevalence imaging, 16 h; hits give low values; activity change (PNC), negative = inhibition, % at 10 µM; 3.1% of 140,000 active; AID 2417;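 active = readout at or below -70, meaning at least 70% loss of cells showing the perinucleolar compartment, a nuclear body marking cancer cells; inconclusive = readout between -30 and a set limit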
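PC3M cells stably expressing PTB-GFP, 750–1000 cells/well, treated 16 h at 37 °C with compound (23 nl of library stock), in duplicate. After paraformaldehyde fixation and Hoechst stain, imaged at 20x; PNC prevalence scored by image analysis.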
Tau fluor counter: counter-screen for tau fibril formation inhibitors. tau K18 P301L Alexa594 fluorescence, heparin fibrillization. Potency, µM (top dose mostly 57.7 µM). 0.93% of 280,000 active. AID 1463; note: nearly all actives have a fitted effect of over 55% in size
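Human tau K18 P301L (15 uM unlabeled, 0.24 uM Alexa 594-labeled) in 100 mM sodium acetate pH 7 with 20 uM heparin, 6 hr at 37 C. ThT 30 uM added, 1 hr ambient; Alexa 594 FP and total fluorescence read at 555/632 nm.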
Each line names hits and unclear results; the compound was inactive in the other large screens; [ ] = another dose, or the depositor's remark. Unless noted, calls come from the whole dose curve; as a rule, active = well fitted curve in the direction sought with a large enough effect; inconclusive = small, poorly fitted or top-dose-only effect, or another doubt; inactive = no such curve, though single readings can be large; an effect the other way counts as inactive or inconclusive.

Cc1cc(-c2nsc(=O)o2)c(S(C)(=O)=O)s1	Tau fibril FP inconclusive, Tau ThT inhib 31.6µM
O=c1cc(-c2ccccc2O)oc2c(O)c(O)ccc12	Tau fibril FP 13µM, Tau ThT inhib 11µM, Tau fluor counter inconclusive (no result: PNC inhibitor)
Cc1csc(NC(=O)c2cc([N+](=O)[O-])cc([N+](=O)[O-])c2)n1	PNC inhibitor -114
COc1ccccc1CN1C[C@@H]2C[C@@H](c3cccc(O)c3)N3CCC[C@@]23C1=O	none (no result: PNC inhibitor)
COc1cc(/C=C2/C(=O)c3cccc([N+](=O)[O-])c3C2=O)c(Br)cc1O	Tau fibril FP inconclusive, Tau ThT inhib 12.6µM, Tau fluor counter inconclusive
O=C(CN1CCN(Cc2cccc(Cl)c2)C1=O)NCc1ccc(F)cc1	none (no result: PNC inhibitor)
O=c1cc(-c2ccccc2)oc2c(O)c(O)ccc12	Tau ThT inhib inconclusive, Tau fluor counter inconclusive (no result: PNC inhibitor)
O=C(Cc1cccs1)NC1CC(=O)N(c2cccc(F)c2)C1 (stereo not given)	none (no result: PNC inhibitor)
O=C(/C=C/c1cccc([N+](=O)[O-])c1)Nc1cccc(NC(=O)c2ccco2)c1	Tau ThT inhib inconclusive, Tau fluor counter inconclusive
Cc1c(Cc2ccccc2)sc(N)c1C(N)=O	Tau fibril FP inconclusive, Tau ThT inhib inconclusive
CCC(=O)N1CCN(c2cc(N3CCN(C)CC3)c(F)cc2[N+](=O)[O-])CC1	none
CCCc1noc2c1C(c1ccoc1)C(C#N)=C(N)N2 (stereo not given)	Tau ThT inhib inconclusive
COc1ccc(OCC(=O)N2CCN(C(=O)COc3ccc(Br)cc3)CC2)cc1	none
COc1ccc(-c2n[nH]c(C)c2-c2cscn2)c(O)c1	none (no result: PNC inhibitor)
COc1ccccc1-c1noc(CCCC(=O)NCc2ccco2)n1	none (no result: PNC inhibitor)
C/C(=N\Nc1ccc([N+](=O)[O-])cc1)c1ccc(O)cc1	Tau ThT inhib 3.2µM, Tau fluor counter inconclusive (no result: PNC inhibitor)
CNC(=O)COc1ccc(Nc2nnc(-c3ccc(C)c(S(=O)(=O)NC(C)(C)C)c3)c3ccccc23)cc1	Tau ThT inhib inconclusive, TR SRC2 fluor cs 0.2µM[quencher], Tau fluor counter inconclusive (no result: PNC inhibitor)
O=C1Nc2ccc(F)cc2C12Nc1ccccc1-c1nnc(SCc3ccccc3Cl)nc1O2 (stereo not given)	Tau fibril FP inconclusive, Tau ThT inhib 28µM, Tau fluor counter inconclusive
CC(Oc1cccc(F)c1)C(=O)/C=C\N(C)C (stereo not given)	none
CCN(CC)CCNC(=O)C(=O)Nc1ccc(C(=O)OC)cc1	none (no result: PNC inhibitor)
c1csc(-c2cn3ccc4ccccc4c3n2)c1	Tau ThT inhib 10µM (no result: PNC inhibitor)
c1cc(-c2cccs2)nc(-c2cccs2)c1	Tau fibril FP inconclusive, Tau ThT inhib inconclusive, PNC inhibitor inconclusive
COC(=O)c1cc(NC(=O)Nc2cc(OC)ccc2OC)cc(C(=O)OC)c1	Tau fibril FP inconclusive
CC(C)C(NC(=O)C(NC(=O)C1O[C@@H]2OC(C)(C)O[C@@H]2[C@H]2OC(C)(C)O[C@@H]12)C(C)C)C(=O)O (stereo not given in full)	none (no result: PNC inhibitor)
CC(C)(C)NC(=O)C(c1cccnc1)N(C(=O)c1ccc(Cl)nc1)C1CCCC1 (stereo not given)	Tau ThT inhib 13µM (no result: PNC inhibitor)
COc1ccc2nc(C)cc(N3CCC(C(N)=O)CC3)c2c1	none (no result: PNC inhibitor)
COc1ccc(S(=O)(=O)N(C)CC(=O)Nc2cccc(C(C)=O)c2)cc1Cl	none
O=C(N/N=C/c1cn(-c2ccccc2)nc1-c1cc2ccccc2o1)c1cccnc1	Tau fibril FP inconclusive, Tau ThT inhib inconclusive, PNC inhibitor -106, Tau fluor counter inconclusive
Fc1ccc2[nH]c3c(N4CCc5ccccc5C4)ncnc3c2c1	Tau fluor counter inconclusive (no result: PNC inhibitor)
CCNC(=O)c1c(NC(=O)c2nc(S(=O)(=O)CC)ncc2Cl)sc2c1CCCC2	Tau ThT inhib 6.3µM, TR SRC2 fluor cs inconclusive (no result: PNC inhibitor)
CN(C(=O)COc1ccccc1C(=O)NCCc1ccccc1)c1ccccc1	PNC inhibitor -100
Cc1cccc(OCC(=O)N2CCOCC2)c1	none
C=C(C)COc1ccc(-c2n[nH]c(C)c2-c2ccc(OC)cc2)c(O)c1	Tau fibril FP inconclusive, Tau fluor counter 25µM[quencher]
CCOC(=O)c1cc(NC(=O)Nc2ccc(OC)c(OC)c2)c(C)nc1C	PNC inhibitor -102
Cc1ccccc1OCCNc1cc(N2CCNCC2)ccc1[N+](=O)[O-]	Tau fibril FP inconclusive, Tau ThT inhib 16µM, Tau fluor counter inconclusive (no result: PNC inhibitor)
O=C(c1cn(-c2ccccc2)nc1-c1cccs1)N1CCN(c2ccc(F)cc2)CC1	PNC inhibitor -109
CCc1ccc2[nH]c(O)c(N=Nc3nc(-c4ccccc4)cs3)c2c1	Tau ThT inhib 4.5µM, Tau fluor counter inconclusive
Cc1cnc(C(=O)Nc2ccc(N3CCN(C(=O)OC(C)(C)C)CC3)cc2)cn1	Tau ThT inhib 1.8µM, PNC inhibitor inconclusive
CCN(CC)c1ccc(NC(=O)c2sc3nc(-c4ccccc4)cn3c2C)cc1	Tau ThT inhib 2.2µM, Tau fluor counter inconclusive (no result: PNC inhibitor)
CCCN1C(=O)c2cccc3c(N4CCCCC4)ccc(c23)C1=O	PNC inhibitor -88.3
CN1CCN(c2ccc(S(=O)(=O)N3CCCCC3)cc2[N+](=O)[O-])CC1	none (no result: PNC inhibitor)
O=C(COC(=O)c1cc([N+](=O)[O-])ccc1NCCO)c1ccccc1	TR SRC2 fluor cs 100µM[quencher]
COc1cc(/C=C/C(=O)O)cc(OC)c1OC	none (no result: PNC inhibitor)
CCC(C)NC(=O)c1ccccc1NC(=O)c1ccc(CSc2ccccc2)cc1 (stereo not given)	Tau fibril FP inconclusive, Tau fluor counter inconclusive
COc1ccc(NC(=O)N2CCOc3ccc(Cl)cc32)cc1	TR SRC2 fluor cs inconclusive, Tau fluor counter 8.9µM[quencher] (no result: PNC inhibitor)
Cc1c(C(=O)NCc2ccc(F)cc2)sc2nc3n(c(=O)c12)CCC3	Tau ThT inhib inconclusive (no result: PNC inhibitor)
O=C[C@@H]1CCCN1C(=O)[C@@H]1CCCN1C(=O)OCc1ccccc1	Tau fibril FP 22µM, Tau ThT inhib 18µM (no result: PNC inhibitor)
COc1ccc(OC)c(Nc2nc(-c3ccc(C)cc3)nc3ccccc23)c1	Tau fluor counter inconclusive (no result: PNC inhibitor)
COC(=O)C(C)Sc1nnc2cc(C)c3cc(C)cc(C)c3n12 (stereo not given)	TR SRC2 fluor cs 0.0708µM[quencher] (no result: PNC inhibitor)
CCCCCC(=O)NC(=S)Nc1ccc(NC(=O)c2ccco2)cc1	none
Cc1ccc(NS(=O)(=O)c2cc([N+](=O)[O-])ccc2NNC(=S)Nc2cc(C)ccc2C)c(C)c1	Tau ThT inhib inconclusive, PNC inhibitor inconclusive, Tau fluor counter 13µM[quencher]
COc1cccc(-c2cn3nc4c(nc3n2)CCCC4)c1	Tau fibril FP inconclusive, Tau ThT inhib 14µM
Cc1n[nH]c(C)c1S(=O)(=O)N1CCCC(C(=O)NCc2ccccc2Cl)C1 (stereo not given)	none
C(=N\Nc1nc2ccccc2[nH]1)/c1cccc2cccnc12	Tau ThT inhib 4.5µM, Tau fluor counter inconclusive (no result: PNC inhibitor)
COc1ccc(CNC(=O)c2ccc(N3CCCC3=O)cc2)cc1	none
CN(C)CCNC(=O)c1cc2ccccc2oc1=O	PNC inhibitor inconclusive
